Screening results deposited in PubChem by several laboratories.
SUMO Mot1 rescue – SUMOylation pathway inhibition by Mot1-301 growth rescue. growth rescue, % at 18.8 µM. actives 1% (n = 320,000). S. cerevisiae Mot1-301 growth rescue, ATP luminescence, 38.5C; percent above DMSO median, 100 means doubled;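 active means every valid replicate shows activation above 250% relative to neutral control wells; inactive means the rest, any valid replicate at or below 250%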
HDAC3 inhib – inhibitors of human histone deacetylase 3; inhibition, % at 8.3 µM; recombinant HDAC3, fluorogenic peptide/trypsin coupled, fluorescence; actives 0.15% (n = 320,000); in the data active means inhibition above about 26%, passing the limit was not always enough
IDE act – IDE (human) activation, cell-based. activation, % at 5.96 µM. P14735. HEK cells, FAbeta-B cleavage, fluorescence polarization; 0% vehicle, 100% cell-free pure enzyme wells. actives 0.073% (n = 340,000);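 active means activation above the mean of all tested compounds plus 3 SD, set per screening campaign, cut at about 17% in these data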
Target sequence (P14735 whole entry, looked up): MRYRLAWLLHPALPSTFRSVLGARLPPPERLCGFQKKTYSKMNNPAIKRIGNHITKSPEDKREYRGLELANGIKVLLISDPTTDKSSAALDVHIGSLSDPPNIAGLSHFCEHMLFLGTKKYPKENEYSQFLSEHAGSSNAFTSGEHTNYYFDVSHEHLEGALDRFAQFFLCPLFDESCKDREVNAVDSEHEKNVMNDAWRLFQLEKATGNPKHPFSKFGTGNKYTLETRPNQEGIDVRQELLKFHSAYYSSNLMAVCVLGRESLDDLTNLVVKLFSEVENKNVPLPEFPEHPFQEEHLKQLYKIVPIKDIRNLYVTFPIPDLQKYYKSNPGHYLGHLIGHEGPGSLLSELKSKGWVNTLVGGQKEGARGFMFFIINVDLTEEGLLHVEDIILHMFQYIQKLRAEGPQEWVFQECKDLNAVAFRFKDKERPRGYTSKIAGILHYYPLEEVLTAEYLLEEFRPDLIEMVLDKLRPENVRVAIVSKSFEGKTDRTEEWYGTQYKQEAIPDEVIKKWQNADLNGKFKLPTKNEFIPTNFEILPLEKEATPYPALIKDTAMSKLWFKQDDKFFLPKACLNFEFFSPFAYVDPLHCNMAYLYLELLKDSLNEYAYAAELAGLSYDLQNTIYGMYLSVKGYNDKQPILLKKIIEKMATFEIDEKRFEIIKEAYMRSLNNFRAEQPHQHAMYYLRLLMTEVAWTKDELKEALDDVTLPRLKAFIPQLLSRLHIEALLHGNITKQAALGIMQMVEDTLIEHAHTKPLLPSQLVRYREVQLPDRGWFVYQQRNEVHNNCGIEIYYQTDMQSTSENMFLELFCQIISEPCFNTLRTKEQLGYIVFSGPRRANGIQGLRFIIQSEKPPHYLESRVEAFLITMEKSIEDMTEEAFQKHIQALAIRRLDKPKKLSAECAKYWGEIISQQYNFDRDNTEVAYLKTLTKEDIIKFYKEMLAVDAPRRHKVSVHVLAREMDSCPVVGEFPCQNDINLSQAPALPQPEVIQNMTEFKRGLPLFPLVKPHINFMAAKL
IDE inh – inhibits human insulin-degrading enzyme in HEK cells. inhibition, % at 5.59 µM. P14735. FAbetaB cleavage, fluorescence polarization. actives 0.41% (n = 320,000). AID 434962;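 active means percent inhibition above the average of all tested compounds plus 3 SD, set per screening campaign, cut at about 16% in these data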;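 further: IDE supplied by intact live HEK cells; FP after avidin binding of uncleaved biotin substrate so inhibition keeps polarization high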
LANA-H2B inh – blocks KSHV LANA binding to histone H2A/H2B. actives 0.6% (n = 320,000). inhibition, % (concentration not given with the values). AID 2629. Q9QR71. cell-free LANA-H2A/H2B peptide, fluorescence polarization; in the data active means inhibition mostly above about 10%, no sharp cut-off; inactive means mostly below about 6.7%
Large screens that a line does not name were inactive. In the library only some 2.1% were active in any assay of this set; here they are far more common.

COc1ccc(S(=O)(=O)NC2CCCCC2)cc1F	none (no result: IDE inh)
OC[C@@H]1CCCN1Cc1cn(-c2ccccc2)nc1-c1ccc2c(c1)OCO2	none
O=C(Cc1ccccc1)N/N=C/c1cccnc1	SUMO Mot1 rescue 313
CNC(=O)COC(=O)c1cc(NC(=O)c2ccco2)c(OC)c(OC)c1	none
COc1cccc(C2CC(c3ccc(Cl)cc3)n3nc(N)nc3N2)c1 (stereo not given)	LANA-H2B inh active
CN(C)C(CNC(=O)c1ccc(C2SCCS2)cc1)c1ccccc1 (stereo not given)	HDAC3 inhib 54
O=C(Nc1cccc(C(F)(F)F)c1)c1ccc(Cn2cc(Br)cn2)o1	none
Cc1cc(O)c(C(=O)/C=C/c2ccccc2O)c(=O)o1	LANA-H2B inh 158 (no result: IDE inh)
CC(C)(C)S(=O)(=O)c1ccc(S(=O)(=O)C(C)(C)C)s1	SUMO Mot1 rescue 949 (no result: IDE act)
S=C(NCc1cccs1)Nc1cc(Cl)cc(Cl)c1	LANA-H2B inh 21
COC(=O)c1cc(NC(=O)c2ccccc2F)cc(C(=O)OC)c1	LANA-H2B inh 22
Cc1ccc(NS(=O)(=O)c2c(C(=O)N3CCCCCC3)c(C)n(C)c2C)c(Cl)c1	none
N#Cc1cc(Oc2ccccc2)c(-n2nnc3ccccc32)cc1C#N	LANA-H2B inh 26
COc1cc(Cl)c(C)cc1NC(=O)CSc1nc2ccccc2o1	none
Cc1ccc(S(=O)(=O)NCCC(=O)Nc2cc(S(=O)(=O)N(C)C)ccc2C)cc1C	none
Nc1nc(N)nc(-c2cc(C(F)(F)F)ccc2Cl)n1	HDAC3 inhib 28
CCOC(=O)C1=C(CSc2nc(-c3ccccc3)ccc2C#N)OC(N)=C(C#N)C1c1ccccc1 (stereo not given)	LANA-H2B inh 198
C#CCOCCOCCOCCNc1nc(N2CCN(C(=O)CCCCCCCCCCNC(=O)[C@H](CCCCN)n3cc(C[C@@H](C)CC)nn3)CC2)nc(N2CCN(C(=O)CCCCCCCCCCNC(=O)[C@@H]([C@H](C)O)n3cc(C)nn3)CC2)n1	IDE act 34
CC(O)CC(C(=O)NNc1ccccc1)C(=O)NNc1ccccc1 (stereo not given)	SUMO Mot1 rescue 606
CCc1cc2c(=O)oc(-c3ccccc3F)nc2s1	HDAC3 inhib 69.0
COCC(C)NC(=O)CSc1nc2cc(S(=O)(=O)N3CCCCC3)ccc2o1 (stereo not given)	none
COc1ccc(OCCNc2cc(N3CCOCC3)ccc2[N+](=O)[O-])cc1	IDE act 20
CCN(CC)C(=O)Cn1c(=O)oc2ccccc21	SUMO Mot1 rescue 389
Cc1ccc(S(=O)(=O)n2ccc(OC(=O)c3cccs3)n2)cc1	HDAC3 inhib 90
Cc1ccc(NC(=O)CN(C)C(=O)c2cc3c(s2)CCCCC3)cc1	LANA-H2B inh 21
C/C(=N\Nc1ccc(Cl)cc1)c1c(O)cc(C)oc1=O	SUMO Mot1 rescue 332 (no result: IDE act)
Cc1ccccc1N1CCN(C2CCCN(C(=O)CCC(=O)N(C)C)C2)CC1 (stereo not given)	SUMO Mot1 rescue 293.9
CCOC(=O)N1C(=O)NC(=O)C1c1ccccc1 (stereo not given)	none (no result: SUMO Mot1 rescue, HDAC3 inhib, IDE inh, LANA-H2B inh)
COCCCNC(=O)C[C@H]1C[C@H](C(=O)N2CCOCC2)[C@@]2(CCC3CCCC3)c3[nH]c4cc(CCC(=O)N(C)C)ccc4c3CCN2C1=O	none (no result: SUMO Mot1 rescue, HDAC3 inhib, IDE inh, LANA-H2B inh)
CCCN1CC=C2C(C#N)=C(N)C(C#N)(C#N)C(c3cccc(OC)c3OC)C2C1 (stereo not given)	LANA-H2B inh 17
COCCCNC(=O)Cn1cnc2c(OCc3ccccc3)ncnc21	LANA-H2B inh 194
COc1cccc(C2=CC(c3ccc(N(C)C)cc3)n3ncnc3N2)c1 (stereo not given)	IDE inh 18 (no result: IDE act)
C=CC[C@H](CC(=O)NCCO)C(=O)N[C@H](C)COC(=O)[C@@H](CC=C)Cc1ccc(F)cc1	LANA-H2B inh 14
CCCCCNC(=O)c1ccc2c(=O)n(CC3CCCO3)c(=S)[nH]c2c1 (stereo not given)	none
O=C(CC1C[C@H](C(=O)N2CCOCC2)[C@@]2(CCC3CCCC3)c3[nH]c4ccccc4c3CCN2C1=O)NCCc1ccccn1 (stereo not given in full)	LANA-H2B inh 105
COc1ccc(C(CNC(=O)c2oc3c(Cl)cccc3c2C)N2CCCC2)cc1 (stereo not given)	LANA-H2B inh 22
O=C(CCc1nnc(CCCCc2ccccc2)o1)N1CCCC(O)C1 (stereo not given)	SUMO Mot1 rescue 276 (no result: HDAC3 inhib)
CCOC(=O)C1=CN(Cc2cccc(-c3ccc4c(c3)OCO4)c2)S(=O)(=O)N(C)C1C (stereo not given)	none (no result: SUMO Mot1 rescue, HDAC3 inhib, IDE inh, LANA-H2B inh)
CCn1c(=N)c(C(=O)NC)cc2c(=O)n3cccc(C)c3nc21	LANA-H2B inh 17 (no result: HDAC3 inhib, IDE inh)
CC(=O)Nc1ccc(S(=O)(=O)NCCc2ccccn2)cc1	IDE act 18
C=CC[C@@H](CC(=O)NCCO)C(=O)N[C@H](C)COC(=O)[C@@H](CC=C)Cc1ccc(F)cc1	none
Cc1cc(C(=O)OCC(=O)NCc2ccco2)c(C)n1-c1ccc(F)cc1	LANA-H2B inh 44.8
COc1ccc(/C=C/c2nc3ccccc3n2Cc2ccccc2OC)cc1	SUMO Mot1 rescue 323
O=C(CN1CCN(S(=O)(=O)c2ccc(Cl)c(C(F)(F)F)c2)CC1)NC(=O)NC1CCCCC1	none (no result: SUMO Mot1 rescue, HDAC3 inhib, IDE inh, LANA-H2B inh)
CC[C@@]1(c2ccccc2OC)ON(c2ccccc2C(F)(F)F)C1=O	none
CC(=O)Nc1ccc(NC(=O)c2cc[n+]([O-])cc2)cc1	none
COC(=O)c1[nH]c2cc(OC)c(OC)cc2c1NC(=O)CN1C[C@H]2C[C@@H](C1)c1cccc(=O)n1C2	none
Cc1ccc(-c2nnc(SCC(=O)NC3CC3)o2)cc1	none
Cc1cc2c(=O)oc(-c3ccccc3Br)nc2s1	none (no result: SUMO Mot1 rescue, HDAC3 inhib, IDE inh, LANA-H2B inh)
C[C@H](CO)N1C[C@H](C)[C@@H](CN(C)S(=O)(=O)c2cccs2)Oc2ccc(NC(=O)c3ccncc3)cc2C1=O	none
Cc1ccc(NC2=C([N+](=O)[O-])CS(=O)(=O)C2)cc1	LANA-H2B inh 28
CC(C)C[C@H](NC(=O)NC(C)C)C(=O)O	LANA-H2B inh 16
COc1ccc(/C=C2\CCCc3c2nc2ccccc2c3C(=O)O)cc1OC	LANA-H2B inh 91 (no result: IDE act)
Cc1[nH]nc(SCC(=O)NCCc2ccccc2)c1[N+](=O)[O-]	LANA-H2B inh 12
COc1ccc([C@H]2CC(=O)C=C(c3ccc(Cl)c(C(F)(F)F)c3)C2)cc1OC	none
CCN1CC=C2C(C#N)=C(N)C(C#N)(C#N)C(CCc3ccccc3)C2C1 (stereo not given)	LANA-H2B inh 25
CCN(CC)C(=O)COC(=O)c1ccc(C)c(NC(=O)c2ccco2)c1	none
Cc1[nH]nc(SCC(=O)NCc2ccccc2)c1[N+](=O)[O-]	none (no result: SUMO Mot1 rescue, HDAC3 inhib, LANA-H2B inh)
CC(C)c1onc(C(=O)NCc2cccs2)c1[N+](=O)[O-]	none
CCN1CCN(C(c2ccccc2)c2nnnn2CCc2ccc(OC)c(OC)c2)CC1 (stereo not given)	LANA-H2B inh 15 (no result: SUMO Mot1 rescue)
CC1(C)C(=O)Nc2ccccc2N1C(=O)CN1C(=O)NC(CCc2ccccc2)C1=O (stereo not given)	SUMO Mot1 rescue 345
